Results filed as inconclusive are left out. Where a call stands in place of a potency, no number is given. A number with no mark means an inactive call. Active and inactive are the calls of the source. The call rests on the fitted dose curve; in most records, active means well fitted cell-killing curve with a large enough effect; inconclusive means small, poorly fitted or top-dose-only effect, or effect the other way; inactive means flat fitted curve, though single readings scatter.
Experiments:
Test in all cases: Primary qHTS to identify gynecologic anti-cancer compounds using libraries of approved drugs and bioactive compounds (AID 1345084); further: nearly all actives have a fitted effect of over 55% in size
[1] = system: C33A; conditions: Gynecologic cancer cell panel viability, ATPlite luminescence, 48 h; series mostly up to 57.5 µM
Summary of the method: (§1)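 Cytotoxicity screen measuring ATP content by luciferase luminescence. Each compound is applied at five concentrations for 48 h at 37 C with 5% CO2.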

[2] = system: CAOV3; conditions: Gynecologic cancer cell panel viability, ATPlite luminescence, 48 h; series mostly up to 57.5 µM
Summary of the method: as §1

[3] = system: CASKI; conditions: Gynecologic cancer cell panel viability, ATPlite luminescence, 48 h; series mostly up to 57.5 µM
Summary of the method: as §1

[4] = system: Es-2; conditions: Gynecologic cancer cell panel viability, ATPlite luminescence, 48 h; series mostly up to 57.5 µM
Summary of the method: as §1

[5] = system: HeLa; conditions: Gynecologic cancer cell panel viability, ATPlite luminescence, 48 h; series mostly up to 57.5 µM
Summary of the method: as §1

[6] = system: Hek293T; conditions: Gynecologic cancer cell panel viability, ATPlite luminescence, 48 h, control line for the selectivity index; series mostly up to 57.5 µM
Summary of the method: as §1

[7] = system: JEG-3; conditions: Gynecologic cancer cell panel viability, ATPlite luminescence, 48 h; series mostly up to 57.5 µM
Summary of the method: as §1

[8] = system: OV90; conditions: Gynecologic cancer cell panel viability, ATPlite luminescence, 48 h; series mostly up to 57.5 µM
Summary of the method: as §1

[9] = system: PA-1; conditions: Gynecologic cancer cell panel viability, ATPlite luminescence, 48 h; series mostly up to 57.5 µM
Summary of the method: as §1
Potency means the concentration at half of the fitted maximal effect.

SMILES	Potency [1]	Potency [2]	Potency [3]	Potency [4]	Potency [5]	Potency [6]	Potency [7]	Potency [8]	Potency [9]	activity change, negative = cytotoxicity [1]	activity change, negative = cytotoxicity [2]	activity change, negative = cytotoxicity [3]	activity change, negative = cytotoxicity [4]	activity change, negative = cytotoxicity [5]	activity change, negative = cytotoxicity [6]	activity change, negative = cytotoxicity [7]	activity change, negative = cytotoxicity [8]	activity change, negative = cytotoxicity [9]
CN(C)N(C)C(=O)[C@@]1(Cc2ccccc2)CCCN(C(=O)[C@@H](Cc2c[nH]c3ccccc23)NC(=O)C(C)(C)N)C1	inactive	inactive	inactive	inactive	inactive	inactive	inactive	inactive	inactive									
Cc1cc(-c2cc(OC(=O)c3ccccc3)ccc2Cl)cc2nnc(Nc3ccc(OCCN4CCCC4)cc3)nc12	inactive	inactive	inactive	inactive	inactive	inactive	inactive	inactive	inactive									
CC(C)(C)c1ccc(C(=O)Nc2cn3cc(-n4ccnc4)ccc3n2)cc1	inactive	inactive	inactive	inactive	inactive	inactive	inactive	inactive	inactive									
COC1C=C(C)C(O)(CO)C2(C)CCCC(C)(C)C12 (stereo unspecified)	inactive	inactive	inactive	inactive	inactive	inactive	inactive	inactive	inactive									
O=C1C[C@]23C=CCN4CCC5c6cc7c(cc6N1[C@@]5(CC2)C43)OCO7 (stereo partly specified)	inactive	inactive	inactive	inactive	inactive	inactive	inactive	inactive	inactive									
CCC/C=C\C=C/CCc1cc(O)c([C@@H]2O[C@H](CO)[C@@H](O)[C@H](O)[C@H]2O)c(O)c1C(=O)OC	inactive	inactive	inactive	inactive	inactive	inactive	inactive	inactive	inactive									
CC(NCCCc1cccc(C(F)(F)F)c1)c1cccc2ccccc12 (stereo unspecified)	inactive	inactive	inactive	inactive	inactive	inactive	inactive	inactive	inactive									
C/C=C(/C=C(C)/C=C/C=C/C=C(\C)C(=O)C12OC1C(O)(CCO)NC2=O)C(=O)OC (stereo unspecified)	inactive	inactive	inactive	inactive	inactive	inactive	inactive	inactive	inactive									
C=C1C(=O)OC2CC(C)C(CCC(C)=O)=CCC12 (stereo unspecified)	inactive	inactive	inactive	inactive	inactive	inactive	inactive	inactive	inactive									
C=C(C)C(=O)O[C@H]1/C(C=O)=C\CC/C(CO)=C/[C@H]2OC(=O)C(=C)[C@@H]2[C@@H]1OC	inactive	inactive	inactive	inactive	inactive	inactive	inactive	inactive	inactive									
O=C(N[C@H]1CCC[C@H](CO)C1)C1CCN(c2nc3cc(Cl)c(-c4ccc(Cl)cc4)cc3o2)CC1	inactive	inactive	inactive	inactive	inactive	inactive	inactive	inactive	inactive									
NS(=O)(=O)c1ccc(NC(=O)Nc2ccc(F)cc2)cc1	inactive	inactive	inactive	inactive	inactive	inactive	inactive	inactive	inactive									
Clc1cccc(COc2cncc(N3CCNCC3)n2)c1	inactive	inactive	inactive	inactive	inactive	inactive	inactive	inactive	inactive									
COc1cccc(N2CCN(C3=Nc4c(F)cccc4[C@H](CC(=O)O)N3c3cc(C(F)(F)F)ccc3OC)CC2)c1	inactive	inactive	inactive	inactive	inactive	inactive	inactive	inactive	inactive									
COc1c(CCC(=O)O)cccc1O[C@@H]1O[C@H](CO)[C@@H](O)[C@H](O)[C@H]1O	inactive	inactive	inactive	inactive	inactive	inactive	inactive	inactive	inactive									
Cc1ccccc1C(C(=O)NC1CCCCC1)N(C(=O)Cn1cnc2ccccc21)c1cccc(F)c1 (stereo unspecified)	inactive	inactive	inactive	inactive	inactive	inactive	inactive	inactive	inactive									
COc1cccc(CN(C(=O)CC(C)(C)C)[C@H]2C[C@H](C(=O)N3CCNCC3)N(Cc3ccc4c(c3)OCO4)C2)c1	inactive	inactive	inactive	inactive	inactive	inactive	inactive	inactive	inactive									
c1cc(-c2cnn3cc(-c4ccc(N5CCNCC5)cc4)cnc23)c2cccnc2c1	inactive	inactive	inactive	inactive	inactive	inactive	inactive	inactive	inactive									
C=C1C(OC2OC(CO)C(O)C(O)C2O)CC2C(C)(C)C(O)CCC2(C)C1CC/C(C)=C\COC(=O)CC(=O)O (stereo unspecified)	inactive	inactive	inactive	inactive	inactive	inactive	inactive	inactive	inactive									
COc1ccc(CN2CCN(CCCSc3cc(C(C)(C)C)c(O)c(C(C)(C)C)c3)CC2)c(OC)c1OC										1.62% [at 11.6 µM]	11% [at 11.6 µM]	-0.531% [at 11.6 µM]	12.2% [at 11.6 µM]	8.85% [at 11.6 µM]	-2.05% [at 11.6 µM]	1.83% [at 11.6 µM]	3.61% [at 11.6 µM]	1.3% [at 11.6 µM]

SMILES	Potency [1]	Potency [2]	Potency [3]	Potency [4]	Potency [5]	Potency [6]	Potency [7]	Potency [8]	Potency [9]	activity change, negative = cytotoxicity [1]	activity change, negative = cytotoxicity [2]	activity change, negative = cytotoxicity [3]	activity change, negative = cytotoxicity [4]	activity change, negative = cytotoxicity [5]	activity change, negative = cytotoxicity [6]	activity change, negative = cytotoxicity [7]	activity change, negative = cytotoxicity [8]	activity change, negative = cytotoxicity [9]
Cn1c(SCC(=O)N2CCC[C@H]2C(=O)Nc2ccccc2-c2ccccc2)nc2ccccc21	inactive	inactive	inactive	inactive	inactive	inactive	inactive	inactive	inactive									
C1=C/COCc2cc(ccc2OCCN2CCCC2)Nc2nccc(n2)-c2cccc(c2)COC/1	11.2 µM (active)	11.2 µM (active)	3.55 µM (active)	14.1 µM (active)	3.98 µM (active)	7.94 µM (active)	11.2 µM (active)	17.8 µM (active)	2.82 µM (active)									
COc1ccccc1N1CCN(CC[C@@](C)(C(=O)C2CCCCC2)c2ccccc2)CC1	inactive	inactive	inactive	inactive	inactive	inactive	inactive	inactive	inactive									
O=C(Nc1cc(C(F)(F)F)ccc1N1CCCCC1)c1ccncc1	inactive	inactive	inactive	inactive	inactive	inactive	inactive	inactive	inactive									
C/C(=C/C=C\C=C\Cc1cnco1)[C@@H](O)C(C)(C)C(N)=O	inactive	inactive	inactive	inactive	inactive	inactive	inactive	inactive	inactive									
CC1OC2OC(=O)C3(C)CC4C5(CO5)C5=CC(=O)OC(C)(C)C5=CC(=O)C4(C)C(C1=O)C23 (stereo unspecified)	inactive	inactive	inactive	inactive	inactive	inactive	inactive	inactive	inactive									
C/C(=C\CCC(C)C1=CCC2(C)OC3=C(CC12)C(=O)C(O)CC3)CO (stereo unspecified)	inactive	inactive	inactive	inactive	inactive	inactive	inactive	inactive	inactive									
C[C@@H]1CC[C@]2(C(=O)O)CC[C@]3(C)C(=CCC4[C@@]5(C)CC[C@H](O)[C@](C)(C(=O)O)C5CC[C@]43C)C2[C@]1(C)O (stereo partly specified)	inactive	inactive	inactive	inactive	inactive	inactive	inactive	inactive	inactive									
C=C1CC[C@@H]2[C@](C)(CO)[C@H](O)CC[C@@]2(C)[C@@H]1C/C=C1/C(=O)OCC1OC(=O)/C(=C/CO)C(O)C[C@@H]1C(=C)CC[C@@H]2[C@](C)(CO)[C@H](O)CC[C@]21C (stereo partly specified)	inactive	inactive	inactive	inactive	inactive	inactive	inactive	inactive	inactive									
CC(C)C(C)C(O)C1CC23CC(=O)C4(O)C(=C2CCC3C1C)C=CC1(O)CC(O)CCC14C (stereo unspecified)	inactive	inactive	inactive	inactive	inactive	inactive	inactive	inactive	inactive									
COc1cc2c(cc1O)C1(Cc3ccc4c(c3C1O)OCO4)[N+](C)([O-])CC2 (stereo unspecified)	inactive	inactive	inactive	inactive	inactive	inactive	inactive	inactive	inactive									
CC(/C=C/C(=O)NO)=C\[C@@H](C)C(=O)c1ccc(N(C)C)cc1	3.55 µM (active)	4.47 µM (active)	1.58 µM (active)	5.62 µM (active)	3.55 µM (active)	3.16 µM (active)	1.41 µM (active)	2.24 µM (active)	1 µM (active)									
C[C@]12CC[C@@H]3c4ccc(O)c(O)c4CC[C@H]3[C@@H]1CCC2=O	inactive	inactive	inactive	inactive	inactive	inactive	inactive	inactive	inactive									
C[C@@]12C(=O)N(c3ccc(C(=O)Nc4cccc5cccnc45)cc3)C(=O)[C@@H]1[C@@H]1C=C[C@H]2C1	inactive	inactive	inactive	inactive	inactive	inactive	inactive	inactive	inactive									
CC(=O)OC/C(=C/C(=O)O)CC[C@@H]1C(C=O)=CC[C@@H]2C(C)(C)CCC[C@@]12C	inactive	inactive	inactive	inactive	inactive	inactive	inactive	inactive	inactive									
CC(C)(C)Oc1ccc(OCC2Cc3ccccc3CN2C(=O)c2cccc3ccccc23)cc1 (stereo unspecified)	inactive	inactive	inactive	inactive	inactive	inactive	inactive	inactive	inactive									
O=C(Nc1ccccc1)N1CCC(Cc2cnc3ccccc3c2)CC1	inactive	inactive	inactive	inactive	inactive	inactive	inactive	inactive	inactive									
CCCCC1CCC(c2nc(-c3ccncc3)no2)CC1 (stereo unspecified)	inactive	inactive	inactive	inactive	inactive	inactive	inactive	inactive	inactive									
CCN(c1cc(-c2ccc(CN3CCOCC3)cc2)cc(C(=O)NCc2c(C)cc(C)[nH]c2=O)c1C)C1CCOCC1	inactive	inactive	inactive	inactive	inactive	inactive	inactive	inactive	inactive									
